Only some compounds are listed: those with a hit (about 3.5% of all), similar ones and a draw of the others.
FBW7 act: FBW7 E3 ligase activators, primary screen, biochemical, AlphaScreen, human | F-box/WD repeat-containing protein 7 (Homo sapiens), Q969H0 | AlphaScreen FBW7–phospho-cyclin E peptide binding, activator screen | normalized activity (activation), % at 26.1 µM | actives 0.13% (n = 650,000); in the data active = normalized activity above about 1.9%;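 note: purified mutant Fbw7 with reduced substrate affinity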
Target sequence (Q969H0 whole entry, looked up): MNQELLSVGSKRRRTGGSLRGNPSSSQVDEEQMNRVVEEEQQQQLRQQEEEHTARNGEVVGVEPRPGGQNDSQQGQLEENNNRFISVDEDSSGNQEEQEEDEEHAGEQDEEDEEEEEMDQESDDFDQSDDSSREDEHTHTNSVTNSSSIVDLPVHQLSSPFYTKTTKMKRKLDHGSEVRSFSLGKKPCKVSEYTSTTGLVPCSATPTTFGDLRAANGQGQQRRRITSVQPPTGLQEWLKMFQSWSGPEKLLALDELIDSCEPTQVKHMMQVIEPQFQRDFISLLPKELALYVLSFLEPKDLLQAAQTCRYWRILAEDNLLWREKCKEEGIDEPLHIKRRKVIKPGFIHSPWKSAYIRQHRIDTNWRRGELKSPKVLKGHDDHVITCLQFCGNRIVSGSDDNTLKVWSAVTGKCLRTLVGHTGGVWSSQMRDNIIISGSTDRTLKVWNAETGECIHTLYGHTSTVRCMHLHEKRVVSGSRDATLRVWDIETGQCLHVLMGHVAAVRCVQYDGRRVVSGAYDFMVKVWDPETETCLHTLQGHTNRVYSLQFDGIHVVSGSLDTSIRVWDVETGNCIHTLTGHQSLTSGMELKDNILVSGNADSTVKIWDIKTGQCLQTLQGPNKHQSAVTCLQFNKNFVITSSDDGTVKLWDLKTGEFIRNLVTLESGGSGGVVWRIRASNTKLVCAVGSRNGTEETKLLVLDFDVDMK
MITF inh: MITF inhibitors, primary screen, biochemical, AlphaScreen, human | Microphthalmia-associated transcription factor (Homo sapiens), O75030 | AlphaScreen MITF homodimerization, bead proximity signal | inhibition, % at 2.6 µM | actives 0.91% (n = 650,000) | AID 1259374, 2018; in the data active = inhibition above about 50%
GPR151 ag: activators of human GPR151, primary screen, cell-based, PathHunter beta-arrestin, luminescence. activation, % at 11.2 µM. PathHunter beta-arrestin GPR151 cells. G-protein coupled receptor 151 (Homo sapiens), Q8TDV0. actives 1% (n = 650,000); in the data active = activation above about 4.9%
TEAD-YAP inh: TEAD-YAP interaction inhibition, primary screen, TEAD-YAP interaction inhibitor project, luminescence, HEK-TIYL cells; actives 1.4% (n = 640,000); TEAD-Gal4/YAP UAS-luciferase luminescence; inhibition, % at 9.12 µM; in the data active = inhibition above about 32%
Hits are given with their value; n = inactive; x = not tested or not shown; ! = not confirmed by another sample.

SMILES | FBW7 act | MITF inh | GPR151 ag | TEAD-YAP inh
CN1Cc2c(ccc3c2OCO3)[C@@H]2[C@H]1c1cc3c(cc1C[C@@H]2O)OCO3 | n | n | n | 62.0
COc1ccc(-n2c(/C=C/c3ccccc3)nc3ccccc3c2=O)cc1 | n | n | n | n
COc1ccc(Sc2ccc(C=C3C(=O)NC(=O)NC3=O)o2)cc1 | n | n | n | n
O=C(O)C1CCCCC1C(=O)N1CC2CC(C1)c1cccc(=O)n1C2 (stereo not given) | n | n | n | n
CCN1CCN(Cc2ccccc2Cl)CC1 | n | n | n | n
COc1cc(CN2CCN(Cc3ccccc3)CC2)ccc1O | n | n | n | n
COc1ccc(C2NCc3ccc4c(c3-n3cccc32)OCO4)cc1O (stereo not given) | n | n | n | 56
CC(C#N)CN1CC2(C)CC1CC(C)(C)C2 (stereo not given) | n | n | n | n
N#CC1=C2SCC(O)(c3ccco3)N2C(=O)CC1c1ccccc1F (stereo not given) | n | n | n | 41.1
COc1cc(NC(=O)CN2C(=O)C(C)N=C(c3ccccc3)c3ccccc32)cc(OC)c1 (stereo not given) | n | n | n | 37
CCN1CCC(O)(c2ccccc2)C(C(=O)c2ccccc2)C1 (stereo not given) | 2.0 | n | n | n
C[C@@H]1O[C@@H](O[C@H]2C[C@@H](O)[C@]3(CO)[C@@H]4C(CC[C@]3(O)C2)[C@@]2(O)CC[C@H](C3COC(=O)C3)[C@@]2(C)C[C@H]4O)[C@H](O)[C@H](O)[C@H]1O (stereo not given in full) | n | n | n | 94
CCn1nc(-c2ccc([N+](=O)[O-])cc2)nc2c(=O)n(C)c(=O)nc1-2 | n | n | n | 70
CN(C)C1=NC(=[N+](C)C)c2ccccc21 | n | n | n | n
CC(=O)NC(C(=O)NCc1ccccc1)C(C)C (stereo not given) | n | n | n | n
O=C1NC(=O)C(=Cc2ccc(Br)o2)C(=O)N1 | n | 63.0 | n | n
CCOC(=O)C1(c2ccccc2)CCN(C(=O)c2c(C)oc3ccc(OC)cc23)CC1 | n | n | n | n
Cc1ccc(N2C(=O)NC(=O)/C(=C/c3ccc([N+](=O)[O-])o3)C2=O)cc1 | n | 69.5 | n | n
Cc1nc2c(=O)n(C)c(=O)nc-2n(C)n1 | n | n | n | 99.9
COc1ccc(N2C(=O)/C(=C/c3ccc(Br)o3)C(=O)NC2=S)cc1 | n | 60.2 | n | n
Cc1ccc2c(c1)C1CN(C)CCC1N2C(=O)c1ccccc1 (stereo not given) | n | n | n | n
C=CCNC(=O)c1cn(Cc2ccccc2)cc(C(=O)N(CCC)CC2CC2)c1=O | n | n | n | n
CCn1nc(/C=C/c2ccccc2)nc2c(=O)n(C)c(=O)nc1-2 | n | n | n | 33
C[C@H]1C(=O)O[C@@H]2CCN3CC=C(COC(=O)[C@](C)(O)[C@]1(C)O)[C@H]23 | n | n | n | 73.6!
C[C@@H]1O[C@@H](O[C@@H]2C=C3CCC4C(CC[C@]5(C)[C@@H](c6ccc(=O)oc6)CC[C@]45O)[C@@]3(C)CC2)[C@H](O)[C@H](O)[C@H]1O (stereo not given in full) | n | n | 10 | x
SMILES | FBW7 act | MITF inh | GPR151 ag | TEAD-YAP inh
O=C1NC(=S)NC(=O)C1=Cc1ccc(-c2ccc(Cl)c(C(=O)O)c2)o1 | n | 69.2 | n | n
CC(=O)c1c(O)n(C)c(=O)n(C)c1=O | n | n | n | n
C[C@@H]1O[C@@H](O[C@H]2C[C@@H](O)[C@]3(CO)C4C(CC[C@]3(O)C2)[C@@]2(O)CC[C@H](C3=CC(=O)OC3)[C@@]2(C)C[C@H]4O)[C@H](O)[C@H](O)[C@H]1O (stereo not given in full) | n | n | n | 99
CCN(CCN(C)C)Cc1c(C)oc2ccc(OC)cc12 | n | n | n | n
C[C@H]1CCC/C=C/C2C[C@H](O)C[C@H]2[C@H](O)/C=C/C(=O)O1 (stereo not given in full) | 2.1 | n | n | x
O=C(NC1CCCc2ccccc21)c1nc2ccccc2s1 (stereo not given) | n | n | n | n
CC12CCC(O)CC1=CCC1C2CCC2(C)C(O)/C(=C/c3cccc(Br)c3)CC12 (stereo not given) | n | n | n | n
O=C(CCl)Nc1ccc(Cl)cc1C(=O)c1ccccc1 | n | n | n | 35
CC(NCc1ccc(F)cc1)C(O)c1ccccc1 (stereo not given) | n | n | n | n
CCN(CC)c1ccc(CNCCc2c(C)[nH]c3ccccc23)cc1 | n | 75 | n | n
O=C1NC(=S)NC(=O)C1=Cc1cc2c(cc1[N+](=O)[O-])OCO2 | n | 86 | n | n
COC1CC(O[C@H]2CC[C@]3(C=O)C4CC[C@]5(C)C(C6=CC(=O)OC6)CC[C@]5(O)C4CC[C@]3(O)C2)OC(C)C1O (stereo not given in full) | n | n | n | 101
COc1ccc2[nH]c(C)c(CCNCc3ccc(C(F)(F)F)cc3)c2c1 | n | n | n | n
CCOC(=O)C12OC1(c1ccc(CC)cc1)C(=O)c1ccccc1C2=O (stereo not given) | n | n | n | 37
CN1CC=C(c2noc(CCC(=O)N3CCN(c4ncccn4)CC3)n2)CC1 | n | n | n | n
O=C1NC(=S)NC(=O)C1=Cc1ccc(-c2ccc(C(=O)O)c(O)c2)o1 | n | 81.9 | n | n
O=C(Cc1ccccc1)N1CCN(C2CC3CCC2C3)CC1 (stereo not given) | n | n | n | n
CCCCc1nc2ccccc2c(=O)n1-c1ccccc1O | n | n | n | n
C[N+]1(C)CCc2cc3c(cc2[C@H]1[C@@H]1OC(=O)c2c1ccc1c2OCO1)OCO3 | n | n | n | n
CCCN1CCC[C@@H](c2cccc(C#N)c2)C1 | n | n | n | n
CN1CCN(Cc2ccccc2[N+](=O)[O-])CC1 | n | n | n | n
N#CC1(N2CCOCC2)CN2CCC1CC2 (stereo not given) | n | n | n | n
O=C1NC(=S)N(c2ccc(F)cc2)C(=O)/C1=C/c1ccco1 | n | 63.2 | n | n
O=C(c1ccccc1Cl)c1cc([N+](=O)[O-])ccc1-n1cccc1 | n | n | n | 51.1
CCOC(=O)C1C2NC(=S)N(c3ccc(Cl)cc3)C1(C)Oc1c(OC)cccc12 (stereo not given) | n | n | n | 61.5
SMILES | FBW7 act | MITF inh | GPR151 ag | TEAD-YAP inh
O=[N+]([O-])c1ccc(N2CCCC2)c2ccccc12 | n | n | n | n
CC1=C(C(=O)OCc2ccccc2)C2(C(=O)Nc3ccccc32)C(C(=O)OC(C)C)=C(N)O1 (stereo not given) | n | n | n | n
CCCCn1c(=O)c(C(=O)Nc2cccc(C)c2C)c(O)c2ccccc21 | n | n | n | n
CCS(=O)(=O)Nc1cccc(N2CCC(NC(C)Cc3cccs3)CC2)c1 (stereo not given) | n | n | n | n
COc1ccc(CN2CCN(CCO)CC2)cc1C | n | n | n | n
CCn1nc(-c2cccnc2)nc2c(=O)n(C)c(=O)nc1-2 | n | n | n | 76.4
CCOC(=O)C1(c2ccccc2)CCN(Cc2ccc(O)c(C(=O)OC)c2)CC1 | n | n | n | 34.9
C[C@@H]1C[C@@H]([C@H](O)CC2CC(=O)NC(=O)C2)C(=O)[C@@H](C)C1 | n | n | n | 98

Source: PubChem (The Scripps Research Institute Molecular Screening Center)
